In PubChem BioAssay (NCATS):
Inconclusive results are not listed. A call without a number means that no potency is given here. The source made the active and inactive calls. The call rests on the fitted dose curve; in most records, active means well fitted cell-killing curve with a large enough effect; inconclusive means small, poorly fitted or top-dose-only effect, or effect the other way; inactive means flat fitted curve, though single readings scatter. *1 amine or outer side, *2 acyl side, *3 side chain or, on linkers, in order; H or OH if unused. Where a SMILES comes first, the peptide text is derived from it. [ ]: non-standard residue; d: D form. X13 = O=C(C(CC(O)CO)O[*:1])[*:2]; NMeV = CN[CH](C(=O)O)C(C)C; NMeA = CN[CH](C)C(=O)O; βAla = NCCC(=O)O

The compounds below were run on JEG-3 (assay: Primary qHTS to identify gynecologic anti-cancer compounds using libraries of approved drugs and bioactive compounds (AID 1345084; further: nearly all actives have a fitted effect of over 55% in size)). Conditions: Gynecologic cancer cell panel viability, ATPlite luminescence, 48 h; series mostly up to 57.5 µM.
Summary of the method: (§1)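 Cells, 1,000 per well, were allowed to settle for 16 h at 37 C before compound addition. Five concentrations were tested for 48 h, and viability was read by ATPlite luminescence after 15 min at room temperature.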

SMILES	Potency	activity change, negative = cytotoxicity
CCN=C1N[C@@H]2[C@@H](O)[C@H](O)[C@@H](CO)O[C@@H]2S1	inactive	
O=C(NC1CCN(CC(F)(F)F)CC1)c1ccc(-c2cccc(F)c2)nc1	inactive	
COc1cc(/C=C/C(=O)O[C@H]2[C@@H]3C=CO[C@@H](O[C@@H]4O[C@H](CO)[C@@H](O)[C@H](O)[C@H]4O)[C@@H]3[C@@]3(CO)O[C@@H]23)ccc1O	inactive	
C[C@@H]1[C@H](O)[C@@H]2OC(=O)C3=C2[C@H](CCC3)[C@@]12C[C@@H](c1ccoc1)OC2=O	inactive	
CC1OC(OC2CCC3(C)C(CCC4(C)C3C=CC35OCC6(CCC(C)(C)CC63)CCC45C)C2(C)CO)C(OC2OC(CO)C(O)C(O)C2O)C(O)C1OC1OC(CO)C(O)C(O)C1O (configuration not stated)		8.45% [at 11.6 µM] (inactive)
CCC(C)C1NC(=O)C2CCCN2C(=O)C(CC(O)CO)OC(=O)CCNC(=O)C(C)N(C)C(=O)C(C(C)C)N(C)C1=O (configuration not stated) (cyclo([X13]PI[NMeV][NMeA][βAla]); configuration not given here)	inactive	
CC(O)C(=O)/C=C/C=C/C(=O)OC1C=C2COC(=O)C2(O)C2(C)CCCC(C)(C)C12 (configuration not stated)	inactive	
CC(C)C(O)(CO)CCO[C@@H]1O[C@H](CO[C@H]2OC[C@](O)(CO)[C@H]2O)[C@@H](O)[C@H](O)[C@H]1O (some centres not stated)	inactive	
Nc1ncnc2c1ncn2[C@H]1O[C@@H](C(=O)N2CCN(CC(=O)Nc3cccc4c3CNC4=O)CC2)[C@H](O)[C@@H]1O	inactive	

These compounds were tested on OV90 in the same assay as above. Conditions: Gynecologic cancer cell panel viability, ATPlite luminescence, 48 h; series mostly up to 57.5 µM.
Summary of the method: as §1

SMILES	Potency	activity change, negative = cytotoxicity
COC(=O)C1=CO[C@@H](O[C@@H]2O[C@H](CO[C@@H]3O[C@H](CO)[C@@H](O)[C@H](O)[C@H]3O)[C@@H](O)[C@H](O)[C@H]2O)[C@@H]2C(CO)=CC[C@H]12	inactive	
CSCC1OC(n2cnc3c(=O)[nH]cnc32)C(O)C1O (configuration not stated)	inactive	
COc1cc(C)c(C(=O)OC2C(C)OC(OC3CCC(C)C4C3C=C(C)C3/C(C)=C\CC/C(C)=C/C5(C)C=C(C(=O)O)C(C)CC56OC(=O)/C(=C(\O)C34C)C6=O)C(O)C2O)c(OC)c1 (configuration not stated)		2.6% [at 11.6 µM] (inactive)
OC[C@H]1O[C@@H](OCc2ccccc2)[C@H](O[C@@H]2OC[C@@H](O)[C@H](O)[C@H]2O)[C@@H](O)[C@@H]1O	inactive	
Nc1ccc(-n2nc(C(F)(F)F)cc2C(F)(F)F)cc1	inactive	
Oc1ccc(CC2NCCc3cc(O)c(O)cc32)cc1 (configuration not stated)	inactive	
NCCCCN(Cc1nc2ccccc2[nH]1)[C@H]1CCCc2cccnc21	inactive	
C/C(=C\C1CCC(C)C2CCC3(C)OC123)C(=O)O (configuration not stated)	inactive	
CC1=C2C3OC(=O)C(C)C3(O)CCC2(C)CCC1 (configuration not stated)	inactive	
O=C(N[C@H](Cc1ccccc1)C(=O)O)c1sc2cc(F)ccc2c1Cl	inactive	
CC(=O)c1ccc(O[C@@H]2O[C@H](CO[C@@H]3OC[C@@H](O)[C@H](O)[C@H]3O)[C@@H](O)[C@H](O)[C@H]2O)cc1	inactive	
C=C1C[C@H](O)[C@@H](O)[C@@]2(C)C1[C@@H](O)[C@H]1OC(=O)C3[C@@H](C)[C@@H](O)[C@H](O)C2[C@]31C (some centres not stated)	inactive	
CCCC/C=C\CCCCCc1cc(=O)c2ccccc2n1C	inactive	
Cn1cc(Nc2cnccc2C(=O)O)c2cccnc21	inactive	
C[C@H]1[C@H](C)C[C@@H](C(=O)O)C2CC[C@]3(C)C(=CC[C@@H]4[C@@]5(C)CC[C@H](O)C(C)(C)[C@@H]5CC[C@]43C)[C@@H]21 (some centres not stated)	inactive	
C=CC(C)(O)CC/C=C(\C)C(=O)O[C@@H]1[C@@H](O)[C@H](OC(C)(C=C)CC/C=C(\C)C(=O)O)O[C@H](CO)[C@H]1OC(=O)/C(C)=C/CCC(C)(O)C=C (some centres not stated)	inactive	
CC1(C)CC[C@]2(C(=O)O[C@@H]3O[C@H](CO)[C@@H](O)[C@H](O)[C@H]3O)CC[C@]3(C)C(=CCC4[C@@]5(C)CC[C@H](O[C@@H]6O[C@H](C(=O)O)[C@@H](O)[C@H](O)[C@H]6OC6OC(CO)C(O)C(O)C6O)C(C)(C)C5CC[C@]43C)[C@@H]2C1 (some centres not stated)		1.96% [at 11.6 µM] (inactive)
COc1cccc(C)c1C(=O)O[C@@H]1C[C@H](O[C@H]2[C@H](O)C[C@H](O[C@@H]3CCC[C@H]4[C@H]3C=C[C@@H]3CCCC/C=C/[C@H]5C=C(C(=O)O)[C@@H](C)C[C@@]56OC(=O)C(=C6O)OC(=O)[C@@]34C)O[C@@H]2C)O[C@H](C)[C@H]1O		2.5% [at 11.6 µM] (inactive)
